Results published in publication PMC6925144, “A prospective compound screening contest identified broader inhibitors for Sirtuin 1” (Scientific Reports, 2019).
Over roughly 3,200 compounds, “TSA(with NAD+) / Primary screening (TSA) / delta Tm (K)” has its median near -0.04; the highest 2% begin near 0.37. The full list was thinned out, with the highest values kept by preference.

Target: NAD-dependent deacetylase Sirtuin 1 (human, UniProt Q96EB6)
Experiment: primary screen, delta tm
Design: single well (n = 1, as 'the same TSA')
Conditions: 10 µM
Procedure: A total of 3,192 compounds extracted from the proposed lists were first screened by thermal shift assay (TSA), which determined a melting temperature shift (ΔTm) of Sirtuin 1 upon the addition of a test compound at a concentration of 10 µM (n = 1) with primary hit criteria of ΔTm > 0.45 K or ΔTm < −1.5 K. Primary hits (48 compounds) were retested in the same assay at three concentrations (5, 10, 20 µM, n = 4) for hit confirmation and for dose-dependency check. Secondary hits (41 compounds) were checked their selectivity for Sirtuin 1 based on counterscreening on unrelated protein targets (bovine carbonic anhydrase (CA) and recombinant SH2 domain of hABL1 kinase (ABL1)) at three different concentrations (5, 10, 20 µM, n = 4), which yielded 38 hit compounds, hereafter referred to as TSA hits. The TSA screening above was conducted in the absence of NAD+. As noted, the structure of Sirtuin 1 is different in the presence of NAD+ and substrate. The chemical profile of TSA hits found from the different conditions could be different. […] As a result, 39 TSA hits were found.

Chain of NAD-dependent deacetylase Sirtuin 1 (Q96EB6 2-747 limits assumed): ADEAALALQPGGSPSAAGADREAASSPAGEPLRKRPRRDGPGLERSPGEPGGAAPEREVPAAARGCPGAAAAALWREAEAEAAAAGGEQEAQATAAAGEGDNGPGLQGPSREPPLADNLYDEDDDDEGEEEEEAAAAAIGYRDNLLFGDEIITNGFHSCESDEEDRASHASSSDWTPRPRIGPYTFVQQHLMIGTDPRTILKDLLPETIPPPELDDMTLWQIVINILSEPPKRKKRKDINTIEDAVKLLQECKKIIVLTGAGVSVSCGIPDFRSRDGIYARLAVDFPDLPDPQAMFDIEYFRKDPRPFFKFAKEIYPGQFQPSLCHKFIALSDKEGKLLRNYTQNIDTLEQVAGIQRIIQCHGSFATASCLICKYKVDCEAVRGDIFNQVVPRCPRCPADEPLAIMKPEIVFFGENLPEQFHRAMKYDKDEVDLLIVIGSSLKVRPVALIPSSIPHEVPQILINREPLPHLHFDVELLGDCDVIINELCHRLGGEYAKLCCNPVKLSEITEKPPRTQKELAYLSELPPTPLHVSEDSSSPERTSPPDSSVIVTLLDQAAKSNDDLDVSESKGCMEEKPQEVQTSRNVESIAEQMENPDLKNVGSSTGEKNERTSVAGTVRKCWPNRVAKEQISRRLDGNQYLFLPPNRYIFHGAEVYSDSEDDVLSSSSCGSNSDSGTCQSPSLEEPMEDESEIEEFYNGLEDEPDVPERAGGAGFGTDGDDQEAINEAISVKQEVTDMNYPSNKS

SMILES	TSA(with NAD+) / Primary screening (TSA) / delta Tm (K)
O=C(NC(=S)Nc1ccc(-c2nc3ccccc3[nH]2)cc1)C12CC3CC(CC(C3)C1)C2	0.43
Cc1ccc(N(C)S(=O)(=O)c2cccc(C(=O)Nc3cccc(C(=O)NC4CC4)c3)c2)cc1	-0.03
Cc1nn2cccnc2c1C(=O)NCc1ccc(-c2nnn[nH]2)cc1	-0.06
O=C1NC(=S)NC(=O)C1=Cc1cn(-c2ccccc2)nc1-c1cc2ccccc2oc1=O	-0.05
Cc1ccc(-c2cc(C(=O)OC(C)C(=O)Nc3cccc([N+](=O)[O-])c3)[nH]n2)cc1 (centres unmarked)	0.25
Cc1sc2nc(CSc3ccccc3)nc(N3CCCC(C(N)=O)C3)c2c1C (centres unmarked)	-0.18
O=C(CCC(=O)c1ccccc1)Nc1ccccc1Cc1ccccc1	-0.11
COc1ccc(N(C)S(=O)(=O)c2cccc(C(=O)Nc3ccc4c(C)cc(=O)oc4c3)c2)cc1	-0.09
O=c1cc(CSc2ncc(C(F)(F)F)cc2Cl)nc2ccccn12	-0.23
O=C(Oc1ccc2oc3ccccc3c2c1)c1ccc([N+](=O)[O-])cc1	-0.08
CC(C)C(NC(=O)CCCn1c(=O)oc2cc([N+](=O)[O-])ccc21)c1nnc2ccccn12 (centres unmarked)	-0.11
O=C1/C(=C/c2ccc(OC(F)F)cc2OC(F)F)Oc2cc(O)ccc21	0.37
Cc1ccc(N(C)S(=O)(=O)c2cccc(C(=O)Nc3nc4ccccc4[nH]3)c2)cc1	-0.06
C[C@@H](N)CCO	-0.05
COc1ccccc1NS(=O)(=O)c1cccc(NC(=O)c2oc3ccccc3c2CSC)c1	-0.08
Cc1cc(C=C2C(=O)NC(=S)NC2=O)c(C)n1-c1ccc(F)cc1	-0.48
CS(=O)(=O)c1ccc(NCCNC(=O)C23CC4CC(C2)CC(c2ccccc2)(C4)C3)c([N+](=O)[O-])c1	0.18
COc1ccc(N(C)S(=O)(=O)c2cccc(C(=O)Nc3ccc(Br)cc3F)c2)cc1	0.36
O=C1NC(C(=O)O)=CC(c2ccccc2C(F)(F)F)N1 (centres unmarked)	-0.12
O=C(CSc1nnc(NCC2CCCO2)s1)Nc1nc(-c2cc(F)ccc2F)cs1 (centres unmarked)	0.01
O=C(CCc1ccc2c(c1)OCO2)N1CCc2[nH]c3ccccc3c2C1	-0.01
COc1cc(C=C(C(=O)NCC2CCCO2)C(=O)NCC2CCCO2)ccc1OCC(=O)Nc1ccc(C)cc1 (centres unmarked)	-0.15

SMILES	TSA(with NAD+) / Primary screening (TSA) / delta Tm (K)
CC(=O)N1N=C(c2ccc(O)cc2)CC1c1ccccc1 (centres unmarked)	0.36
CCn1nnc2cc(C(=O)N3CCN(C(c4ccc(F)cc4)c4ccc(F)cc4)CC3)ccc21	-0.22
Cc1ccc(NC(=O)COC(=O)c2ccc(-n3nnc4ccccc43)c([N+](=O)[O-])c2)cc1C	0.35
N#CC(C(=O)c1ccc(NS(=O)(=O)c2ccccc2)cc1)c1nc(-c2ccccn2)cs1 (centres unmarked)	0.47
O=C(O)CCCc1ccc2c(c1)-c1ccccc1C2	0.06
O=C(O)c1nc(Nc2ccc(Cl)cc2)c2ccccc2n1	-0.11
CCc1c(C)c(C#N)c2nc3ccccc3n2c1S	0.46
Cc1ccccc1CC(=O)Nc1ccc(N2CCN(Cc3ccccc3)CC2)cc1	0.09
CN(c1ccccc1)S(=O)(=O)c1cccc(C(=O)Nc2ccccc2-c2nc3ccccc3[nH]2)c1	0.38
Cc1ccc(N(C)S(=O)(=O)c2cccc(C(=O)Oc3ccc4c(C)cc(=O)oc4c3)c2)cc1	0.16
Cc1ccc(N(C)S(=O)(=O)c2cccc(C(=O)Nc3cccc(C#N)c3)c2)cc1	0.28
CC(N)c1nnn[nH]1 (centres unmarked)	-0.05
Cc1c(C=C2C(=O)NC(=S)NC2=O)c2ccccn2c1C(=O)c1cccc([N+](=O)[O-])c1	-0.03
CCCCCCCCNC(=O)/C(C#N)=C/c1c[nH]c2ccccc12	0.43
CCCOc1ccc(C2C(C(=O)c3ccc(F)cc3)=C(O)C(=O)N2CCCN2CCOCC2)cc1 (centres unmarked)	0.06
CN(C)Cc1ccc(C(=O)Nc2cccc(C(=O)NC3CC3)c2)cc1	0.01
CN(c1ccccc1)S(=O)(=O)c1cccc(NC(=O)COC(=O)C23CC4CC(CC(C4)C2)C3)c1	0.13
COc1ccc(N(C)S(=O)(=O)c2cccc(C(=O)Nc3cccc(Br)c3)c2)cc1	0.32
O=C1/C(=C/c2cnn(-c3ccccc3)c2)Oc2cc(O)ccc21	0.99
NC(=O)C1CCN(c2nc(-c3cccs3)nc3sc4c(c23)CCCC4)CC1	2.33
Cc1sc2ncnc(N3CCC(C(=O)N4CCC(C(N)=O)CC4)CC3)c2c1C	-0.03
NC(=O)c1cccc(NC(=O)c2cc3c(s2)-c2ccccc2CC3)c1	0.88

SMILES	TSA(with NAD+) / Primary screening (TSA) / delta Tm (K)
O=C(CN1CCCCCCC1=O)NCCc1nc2ccccc2[nH]1	-0.22
Cc1nc(N2CCN(c3ncccc3C(N)=O)CC2)c2c3c(sc2n1)CCC3	0.02
CC1CCc2[nH]c3ccc(C(=O)Nc4cccc(S(=O)(=O)N(C)c5ccccc5)c4)cc3c2C1 (centres unmarked)	0.39
O=C1/C(=C/c2ccc(Br)cc2F)Cc2c(O)cccc21	0.11
COc1ccc(N2C(=O)/C(=C/NNC(=O)C34CC5CC(CC(C5)C3)C4)c3ccccc3C2=O)cc1	0.18
Cc1ccc2nc(-c3ccccc3)c(N)n2c1	0.38
CC(C(=O)NC(c1ccccc1)C1CC1)n1cnc2ccccc21 (centres unmarked)	0.05
CCCn1c(NC(=O)c2ccc3c(c2)CCC(=O)N3)nc2ccccc21	0.15
OC(CNc1ncccn1)c1ccc(Cl)cc1 (centres unmarked)	-0.04
CN(c1ccccc1)S(=O)(=O)c1cccc(NC(=O)CNc2cccc3ccccc23)c1	0.41
Cc1ccc(-c2nn(-c3ccccc3)cc2C=C2C(=O)NC(=O)NC2=O)o1	-0.59
Cn1c(-c2ccccc2)c(C=O)c2ccccc21	-0.32
Cc1ccc(C(C)(C)C)cc1S(=O)(=O)Nc1cccc(C(=O)NNC(=O)c2cccc(S(=O)(=O)Nc3cccc(C(F)(F)F)c3)c2)c1	0.65
O=C(CCc1ccccc1)Nc1ccccc1Cc1ccccc1	-0.06
COc1ccc(N(C)S(=O)(=O)c2cccc(C(=O)Nc3ccc(OC)c(OC)c3)c2)cc1	-0.04
O=c1[nH]cnc2c(Cl)cc(Cl)cc12	-0.16
CC1(C)CC(=O)C(=CNNC(=O)CC23CC4CC(CC(C4)C2)C3)C(=O)C1	-0.06
NC(=O)c1ccc(NC(=O)COC(=O)c2cc3c(s2)CCCCC3)cc1	-0.13
CN(c1ccccc1)S(=O)(=O)c1ccc(C(=O)Nc2cccc(S(=O)(=O)N3CCOCC3)c2)cc1	-0.01
Cc1ncc(CN2CCC(Nc3ccc4nnnn4n3)C(C)C2)s1 (centres unmarked)	0.09
NC(=O)C1CCN(c2ncnc3sc4c(c23)CCCCC4)CC1	0.26
Cc1oc2nc[nH]c(=O)c2c1C(=O)OC(C)C(=O)N1CCOCC1 (centres unmarked)	-0.06

SMILES	TSA(with NAD+) / Primary screening (TSA) / delta Tm (K)
COc1cc(/C=N/NC(=O)c2cc3c(s2)CCCC3)ccc1OS(=O)(=O)c1cc(C)ccc1C	0.09
COc1ccccc1NC(=O)c1ccc(NC(=O)COC(=O)C23CC4CC(CC(C4)C2)C3)cc1	0.39
Cc1ccc(C23CC4CC(CC(C(=O)OC(C)C(=O)Nc5ccc(S(N)(=O)=O)cc5)(C4)C2)C3)cc1C (centres unmarked)	0.43
CCc1c(C)c(C#N)c2nc3ccccc3n2c1Cl	-0.05
Cc1sc2nc(CN3CCCC3)nc(N3CCC(C(N)=O)CC3)c2c1C	0.12
CCOc1ccc(NC(=O)CN(C)Cc2ccc(C(=O)Nc3ccccc3)cc2)cc1OCC	-0.02
CC(CNCCS(=O)(=O)C(C)(C)C)c1ccccc1 (centres unmarked)	-0.03
CNS(=O)(=O)c1ccc(CCC(=O)Nc2ccccc2Cc2ccccc2)cc1	0.07
Cc1sc2ncnc(N3CCC(C(N)=O)CC3)c2c1C	0.06
O=C(Nc1cccc(S(=O)(=O)N2CCOCC2)c1)c1cn(-c2ccccc2)nc1-c1ccccc1	0.12
COc1ccccc1-c1noc(C(C)NC(=O)C(C)NC(C)=O)n1 (centres unmarked)	-0.01
O=C(Nc1cccc(S(=O)(=O)N2CCOCC2)c1)c1cc(-c2ccccc2)nn1-c1ccccc1	-0.04
C=CCOc1ccc(C(=O)C2=C(O)C(=O)N(CCN3CCOCC3)C2c2ccco2)cc1 (centres unmarked)	-0.01
O=C(COC(=O)c1cc(-c2ccc(Cl)cc2)nc2ccccc12)NNC(=O)c1cccs1	0.16
COC(=O)c1ccccc1Nc1ccnc(Cl)n1	-0.11
CCNC(=O)c1cccc(NC(=O)C2CCN(S(=O)(=O)c3cc(C(C)(C)C)ccc3C)CC2)c1	0.16
O=S(=O)(c1ccc(C(F)(F)F)cc1)N1CCNCC1	0.03
COC(=O)/C=C1/NC(=O)CS1	-0.13
NC(=O)C1CCN(c2nc(CSc3ccccc3)nc3sc4c(c23)CCCC4)CC1	2.22
COC(=O)C[C@H](N)C(=O)O	0.02
